Records with an inconclusive call do not appear. A call without a number means that no potency is given here. Calls of active or inactive are those of the source. The call rests on the fitted dose curve; in most records, active means well fitted cell-killing curve with a large enough effect; inconclusive means small, poorly fitted or top-dose-only effect; inactive means flat fitted curve, though single readings scatter.

The nature of the assay: Cell Viability - LYMP2-021 (AID 974).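 Further: compound exposure lasts 24 hours at 37 °C; nearly all actives have a fitted effect of over 55% in size.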 As to conditions: LYMP2-021 lymphoblastoid cells viability; series mostly up to 92.2 µM. The source says:
NIH Chemical Genomics Center [NCGC]
NIH Molecular Libraries Screening Centers Network [MLSCN]
National Institutes of Environmental Health Sciences [NIEHS]
National Toxicology Program [NTP]
We have developed a 1536-well cell-based assay for quantitative high throughput screening (qHTS) against a number of cell lines to determine in vitro cytotoxicity of small molecules. This particular assay uses a human lymphoblastoid cell line (LYMP2-021) purchased from Coriell Institute for Medical Research.
NCGC Assay Protocol Summary:
The CellTiter-Glo luminescent cell viability assay (Promega) is a homogeneous method to measure the number of viable cells in culture. The end point readout of this assay is based on quantitation of intracellular ATP, an indicator of metabolic activity, using the luciferase reaction. Luciferase catalyzes the oxidation of beetle Luciferin to oxyluciferin and light in the presence of ATP. The luminescent signal is proportional to amount of ATP present.
Using the CellTiter-Glo luminescent cell viability assay, the amount of cellular ATP was measured in the lymphoblastoid cell line with complete culture medium following compound treatment for 24 hours. The assay was performed in opaque white Kalypsys 1536-well plates. In the screen, tetraoctylammonium bromide was used as positive control. Library compounds were measured for their ability to cause acute toxicity in the cell line, as reflected by a decrease in intracellular ATP levels, in a concentration-dependent manner. […] AC50 values were determined from concentration-response data modeled with the standard Hill equation.
qHTS protocol for CellTiter Glo lymphoblastoid cellular assay
[Step] [Parameter] [Value] [Description]
1. Reagent; 5 uL; 2500 lymphoblastoid cells/well
2. Time; 5 hr; 37 C incubation
4. Controls; 23 nL; Tetraoctylammonium bromide 6.4pM to 92 uM
5. Time; 24 hr; 37 C incubation
6. Reagent; 5 uL; CellTiter Glo reagent
7. Time; 30 min; Room Temperature
8. Detection; Luminescence; Viewlux plate reader
Keywords: cell viability, cytotoxicity, lymphoblastoid cell line, luminescence, NTPHTS, NTPHTS_NCGC, NIEHS, DSSTox, MLSMR, MLSCN, NIH Roadmap, qHTS, NCGC
For `Cc1ccc(C)c([N+](=O)[O-])c1`, the Potency result is “inactive”.
In the case of `CNc1ccc([N+](=O)[O-])cc1` it was “inactive”.
Under `CC(C)CCOC(=O)/C=C/c1ccccc1` stands “inactive”.
In the case of `S=C([S-])NCCNC(=S)[S-].[Zn+2]` it was “inactive”; in that of `CCOC(C)(C)C`, “inactive”; in that of `CCCCC=O`, “inactive”.
Turning to `C=CCn1c(=O)n(CC=C)c(=O)n(CC=C)c1=O`, the Potency result was “inactive”.
In the case of `COc1ccccc1[N+](=O)[O-]` it was “inactive”; in that of `Cc1cc(C)cc([N+](=O)[O-])c1`, “inactive”.
Take `CN(C)c1cccc(O)c1`: the Potency result was “inactive”.
Regarding `O=C(O)c1cccc([N+](=O)[O-])c1`, the Potency entry is “inactive”.
In the case of `CCc1ccccc1` it was “inactive”.
As for `Cc1ccc(C#N)cc1`, the Potency result was “inactive”.
In the case of `Cc1ccccc1C(=O)O` it was “inactive”.
Turning to `Cc1cc(C)cc(N)c1`, the Potency entry was “inactive”.
In the case of `Cc1cscn1` it was “inactive”; in that of `CC(=O)c1nccs1`, “inactive”; in that of `CCC=O`, “inactive”.
Take `Nc1cc([N+](=O)[O-])ccc1C(=O)O`: the Potency entry was “inactive”.
Under `C=C(C)OC(C)=O` stands “inactive”; under `CCC(=O)/C=C/C1C(C)=CCCC1(C)C` (stereo not given), “inactive”.
In the case of `CCc1ccccc1O` it was “inactive”; in that of `CCCC=O`, “inactive”.
In the case of `COc1ccc(OC)cc1` it was “inactive”.
Consider `NCCCCCCN`, for which the Potency result was “inactive”.
Under `CC(=O)Nc1ccc(C)cc1` stands “inactive”.
In the case of `CC1CCCO1` (stereo not given), the Potency entry was “inactive”.
Under `C=C(C)C(=O)OC` stands “inactive”; under `COC(=O)CS`, “inactive”.
Under `Nc1ccc(Cl)cc1[N+](=O)[O-]` stands “inactive”.
In the case of `CC(C)Cc1nccs1`, the Potency result is “inactive”.
With `CC(C)(c1cc(Br)c(OCC(Br)CBr)c(Br)c1)c1cc(Br)c(OCC(Br)CBr)c(Br)c1` (stereo not given), the Potency entry is “inactive”.
In the case of `C/C(C=O)=C/c1ccccc1` it was “inactive”; in that of `CC(=O)CC(C)C`, “inactive”.
Under `Cc1ccc2oc(=O)ccc2c1` stands “inactive”; under `C[C@@H]1CC2(OC[C@]3(C)O[C@H]23)O[C@H]2C[C@@]3(C)[C@@H]4CC[C@H]5C(C)(C)C(O[C@@H]6OC[C@@H](O)[C@H](O)[C@H]6O)CC[C@@]56C[C@@]46CC[C@]3(C)[C@@H]12` (stereo not given in full), “inactive”; under `Cc1ccc(S(=O)(=O)NC2CCCCC2)cc1`, “inactive”.
Under `C=C(C)C(=O)OCCCCCC` stands “inactive”.
Regarding `CC/C=C1/OC(=O)c2ccccc21`, the Potency result was “inactive”.
Under `O=C(Cl)c1ccccc1[N+](=O)[O-]` stands “inactive”.

The values are drawn from PubChem BioAssay (NCATS).
